± gives the standard deviation.

Experimental findings from the supplement of paper PMC10338343 are described below.

One assay concerns MILI (PIWIL2) piRISC loaded with L1MC piRNA (26 nt). The experiment in a line: pre-steady-state target cleavage rate (min^-1); guide: L1MC piRNA 5'p-UAACUAAAUACUAUGCAAGCUGUAGG; MIWI and MILI are mouse PIWI proteins and EfPiwi is from a freshwater sponge; tags in brackets are library labels; higher = faster piRNA-guided slicing of the target. To be noted: auxiliary factor: 500 nM mouse GTSF1. The method, boiled down:
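Sequencing of uncleaved targets, normalised to depth and to weakly complementary targets, was the readout of this Cleave-'n-Seq assay. A transcribed, DNA-blocked target RNA library (0.1 nM) was mixed with 1 nM active affinity-purified piRISC carrying one synthetic guide, with or without 500 nM GTSF1 partner protein, in HEPES–potassium acetate buffer at 33 °C for 0–8 or 0–960 min. Three trials were pooled, k3 was capped at 0.0001 min^-1, and a burst-and-steady-state fit gave the pre-steady-state cleavage rate.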
In the case of UCCUGGAUCAGCAAGCAUAGUAUUUUCAAA, the “pre-steady-state target cleavage rate” value worked out at 0.024 ± 0.0074.
On to UCCUGGAUCAGCUUGCAUAGUAAAAAGUUA, for which the “pre-steady-state target cleavage rate” value was determined as 0.102 ± 0.019.
As for UCCUCCUACAGCUUGCAUACUAUAUAGUUA, the “pre-steady-state target cleavage rate” value is 0.0619 ± 0.015.
UCCUGGAUGUGCUUGCAUAGUAUUUUGAUA: the “pre-steady-state target cleavage rate” value was found to be 0.0122 ± 0.0054.
Still for that read-out and setting: to UCCUGGAUCAGCUUGCAUAGUAAAAAGAAA belongs 0.0472 ± 0.015; to UCCUGGUACAGCUUGCAUAGUAAUUACUUA, 0.00729 ± 0.0052; to UCCUGGAUGUCCUUGCAUAGUAAUUAGUAA, 0.0241 ± 0.0076.
The same measure, in the same setting: to UCCUGGAUCAGCUUGCAUAGUAUUUUCUAA belongs 0.0634 ± 0.017; to UCCUGGAUGUCGAAGCAUAGUAAUUAGUUA, 0.00988 ± 0.0037.
As for UCCUGGAUGAGCUUGCAUAGUAUUCUAGUUA, the “pre-steady-state target cleavage rate” value was determined as 0.165 ± 0.029.
Same read-out and setting: to UCCUGGAUCAGCUUGCAUAGAAUUUAGAAA belongs 0.0123 ± 0.0052; to UCCUGGAUGACGUUGCAUAGUAUUUAGUAA, 0.136 ± 0.022; to UCCUGGUACACCUUGCAUAGUAUUUUGUUA, 0.201 ± 0.054.
Still for that read-out and setting: to UCCUGGAUGUCGAUGCAUAGUAUGUAGUUA belongs 0.0337 ± 0.0087.
In the case of UCCUGGAUGUCCUUGCAUAGUAUAAAGUAA, the “pre-steady-state target cleavage rate” value was 0.0169 ± 0.0066.
Same read-out and setting: to UCCUGGAUGUCGUUGCAUAGCAUUUAGUUA belongs 0.0206 ± 0.007.
The same measure, in the same setting: to UCCUGGAACAGCUUGCAUAGUAAUUACAAA belongs 0.0522 ± 0.019; to UCCUGGUACAGCUUGGAUAGUAUUUAGUAA, 0.202 ± 0.041; to UCCUGGAUCAGCUUCCAUAGUUUUUAGUUA, 0.0089 ± 0.0041.
The same measure, in the same setting: to UCCUGGUACACGAUGCAUAGUAUUUACAAA belongs 0.00826 ± 0.0057; to UCCUGGAUCAGGUUCCAUAGUAUUUAGUUA, 0.00709 ± 0.004.
With UCCUGGAACAGCUUGCAUAGAUUUUAGUAA, the “pre-steady-state target cleavage rate” value came to 0.0259 ± 0.0091.
Still for that read-out and setting: to UCCUGGAUGUCGAUGCAUAGUAAUUUGUUA belongs 0.00959 ± 0.0053; to UCCUGGAUGUGCUAGCAUAGUAUUAAGUUA, 0.0987 ± 0.014; to UCCUGGAUGUGCUUGCAUAGUAAUUAGUAA, 0.0721 ± 0.018.
Still for that read-out and setting: to UCCUGGAUGUCGUAGCAUAGUAUUUUGUUA belongs 0.0314 ± 0.01.
Still for that read-out and setting: to UCCUGGAUGUCGAUGCAUAGUAUUUUGUUA belongs 0.0682 ± 0.016; to UCCUGGAUGUCGAUGCAUAGUAUAAUGUUA, 0.031 ± 0.012.
Turning to UCCUGGUAGUCCUUGCAUAGUAUUUUCAAA, the “pre-steady-state target cleavage rate” value is 0.0125 ± 0.0059.
For the sequence UCCUGGAUGUCCUUGCAUAGUUUUUAGAUA, the “pre-steady-state target cleavage rate” value was found to be 0.00584 ± 0.0044.
For UCCUGGAUCAGCUUGCAUAGUAUUAACAAA, the “pre-steady-state target cleavage rate” value turned out to be 0.0885 ± 0.022.
UCCUGGAUGUCCUUGCAUUCUAUUUAGUUA: the “pre-steady-state target cleavage rate” value was 0.00856 ± 0.0043.
Same read-out and setting: to UCCUGGAUGACCUUGCAUAGUAUUUAGUAA belongs 0.152 ± 0.019.
On the same count and under the same terms, to UCCUGGAUGUGCUUGCAUUGUAUUUACUUA belongs 0.0239 ± 0.0082.
Same read-out and setting: to UCCUGGAUGUCCUUGCAUAGUAUUUUCAAA belongs 0.023 ± 0.0094; to UCCUGGAACAGGUUGCAUAGUAUUUACAAA, 0.0582 ± 0.013.
Take UCCUGGAUGUGCUUCGUUAGUAUUUAGAAA: the “pre-steady-state target cleavage rate” value is less than 0.0001.

The same assay, now with this note: auxiliary factor: none (no GTSF1).
As for UCCUGGAUGUCGAACGAUAGUAUAAUGUUA, the “pre-steady-state target cleavage rate” value is less than 0.0001.
Still for that read-out and setting: to UCCUGGAUGUCGAUCCAUAGUAUUUUGUUA belongs less than 0.0001; to UCCUGGAUGUCGAACGUAACAAUUUAGUUA, less than 0.0001.
